Inconclusive results are not listed. Activity calls are given as the source filed them. The calls were made as follows, unless noted: active = hit-call score of the fitted dose curve at least 0.9, where 1 is the maximum; inconclusive = response in the unintended direction; inactive = score below 0.9.

Assay [1] is described as follows: TOX21_p53_BLA_p2_viability: Viability Assessment in the Tox21 HCT-116 p53 Agonism Beta-lactamase Assay, Phase 2 (AID 2283591).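 Also: actives lower the ATP signal meaning cytotoxicity.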 The essentials: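 Cytotoxicity readout: CellTiter-Glo ATP luminescence, 30 min at room temperature, after the beta-lactamase read. Cells were HCT116 exposed 16 h at 37C to compounds pin-transferred at 217-fold dilution from DMSO stocks.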

The target of assay [2] is Cellular tumor antigen p53 (Homo sapiens) (UniProt P04637). In words: TOX21_p53_BLA_p2_ratio: Tox21 HCT-116 p53 Agonism Beta-lactamase Assay, Ratio, Phase 2 (AID 2283592). The essentials: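 Read-out is the blue/green (460/530 nm, 405 nm excitation) ratio after 2 h CCF4-AM loading, fitted as gain versus DMSO. Compounds, pinned at 217-fold dilution from DMSO stocks, stayed 16 h on HCT-116 beta-lactamase reporter cells seeded 5 h earlier.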

The target is the same in assay [3]. In words: TOX21_p53_BLA_p3_ratio: Tox21 HCT-116 p53 Agonism Beta-lactamase Assay, Ratio, Phase 3 (AID 2283596). The essentials: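 Cells were seeded at 4000/well, rested 5 h at 37C, then dosed with DMSO compound solutions (217-fold dilution) for 16 h. CCF4-AM substrate was loaded for 2 h at room temperature, and the 460/530 nm emission ratio was fitted for gain of signal versus DMSO.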

The target is the same in assay [4]. In words: TOX21_p53_BLA_p5_ratio: Tox21 HCT-116 p53 Agonism Beta-lactamase Assay, Ratio, Phase 5 (AID 2283599). Put shortly:
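Beta-lactamase reporter ratio (blue 460 nm over green 530 nm, 405 nm excitation) after 2 h CCF4-AM loading, in HCT-116 cells exposed 16 h at 37 C to compounds pinned at 217-fold dilution. Increases relative to DMSO baseline scored.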

For assay [5] the target is unchanged. In words: TOX21_p53_BLA_p4_ratio: Tox21 HCT-116 p53 Agonism Beta-lactamase Assay, Ratio, Phase 4 (AID 2283601). The essentials: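 Signal is the blue/green (460nm/530nm) ratio of cleaved versus uncleaved CCF4-AM substrate, read after 2 h substrate loading. Cells were HCT116 carrying the p53-responsive beta-lactamase reporter, dosed 16 h at 37C, 5% CO2; CellTiter-Glo measured in parallel.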

The subject of assay [6] is Brachyury (BRA) Protein Expression, Deisenroth Lab, TBXT (gene 6862). In words: CCTE_Deisenroth_DEVTOX-GLR_legacy_Bra: (Legacy) CCTE's DevTox GLR-Endo Assay Evaluation of Brachyury (BRA) Protein Expression, Deisenroth Lab (AID 2284329; active = hit-call score of the fitted dose curve at least 0.9, where 1 is the maximum; inactive = score below 0.9). Put shortly: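 Percent Bra-positive cells, scored by high-content imaging against a threshold of 5x BMAD over the undifferentiated control median, with the 0.2% DMSO median subtracted. RUES2-GLR cultures were dosed twice at 24 h intervals across a 48 h differentiation, at 1 nM–200 uM in ten steps, with n=4 replicates.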

Assay [7] in a line: CCTE_Deisenroth_DEVTOX-GLR_legacy_CellCount: (Legacy) Viability Assessment in CCTE's DevTox GLR-Endo Assay, Deisenroth Lab (AID 2284331; active = hit-call score of the fitted dose curve at least 0.9, where 1 is the maximum; inactive = score below 0.9). The conditions noted are these: actives raise or lower the signal. The essentials:
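Viability is taken from imaged nuclei counts in fixed RUES2-GLR cultures after 48 h of differentiation under two 24 h-spaced chemical exposures, 10 concentrations from 1 nM to 200 uM, gain or loss versus DMSO baseline.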

Assay [8] has as its system SRY-box transcription factor 17 (SOX17) Protein Expression, Deisenroth Lab, SOX17 (gene 64321). In words: CCTE_Deisenroth_DEVTOX-GLR_legacy_Sox17: (Legacy) CCTE's DevTox GLR-Endo Assay Evaluation of SRY-box transcription factor 17 (SOX17) Protein Expression, Deisenroth Lab (AID 2284341; active = hit-call score of the fitted dose curve at least 0.9, where 1 is the maximum; inactive = score below 0.9). The conditions noted are these: actives raise or lower the signal. Put shortly:
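Endoderm-differentiation readout in RUES2-GLR human pluripotent cells at 48 h, concentrations spanning 1 nM - 200 uM. Sox17-positive cells divided by total cell count; gain or loss relative to DMSO solvent control, n=4 experimental replicates.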

In assay [9] the test system is SRY-box transcription factor 2 (SOX2) Protein Expression, Deisenroth Lab, SOX2 (gene 6657). In words: CCTE_Deisenroth_DEVTOX-GLR_legacy_Sox2: (Legacy) CCTE's DevTox GLR-Endo Assay Evaluation of SRY-box transcription factor 2 (SOX2) Protein Expression, Deisenroth Lab (AID 2284346; active = hit-call score of the fitted dose curve at least 0.9, where 1 is the maximum; inactive = score below 0.9). Put shortly:
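Percent Sox2-positive cells was scored by high-content imaging of 5 fields per well. Positivity cutoff was 5x BMAD over the directed endoderm control, and the DMSO median was subtracted. Cells were RUES2-GLR, dosed twice at 24-h intervals over 48 h of differentiation (1 nM-200 uM).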

Assay [10] has as its system SRY-box transcription factor 17 (SOX17) Protein Expression, Deisenroth Lab, SOX17 (gene 64321). In words: CCTE_Deisenroth_DEVTOX-GLR_Endo_SOX17: CCTE's DevTox GLR-Endo Assay Evaluation of SRY-box transcription factor 17 (SOX17) Protein Expression, Deisenroth Lab (AID 2284413; active = hit-call score of the fitted dose curve at least 0.9, where 1 is the maximum; inactive = score below 0.9). Put shortly:
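RUES2-GLR human pluripotent cells were seeded 24 h, then differentiated toward endoderm for 48 h with two chemical exposures 24 h apart (10-point series, 1 nM - 200 uM). Nuclei-stained fixed cells were imaged; endpoint is percent change in SOX17+ cells versus 0.2% DMSO.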

For assay [11], the system named is Brachyury (BRA) Protein Expression, TBXT (gene 6862). In words: CCTE_Deisenroth_DEVTOX-GLR_Endo_BRA: CCTE's DevTox GLR-Endo Assay Evaluation of Brachyury (BRA) Protein Expression, Deisenroth Lab (AID 2284417; active = hit-call score of the fitted dose curve at least 0.9, where 1 is the maximum; inactive = score below 0.9). The essentials: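 Read-out: BRA+ cell count divided by total cell count by high-content imaging (5 fields per well), expressed relative to 0.2% DMSO solvent control. RUES2-GLR cells dosed twice over a 48 h differentiation; concentrations 1 nM - 200 uM.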

Assay [12] can be described thus: CCTE_Deisenroth_DEVTOX-GLR_Endo_CellCount: Viability Assessment in CCTE's DevTox GLR-Endo Assay, Deisenroth Lab (AID 2284420; active = hit-call score of the fitted dose curve at least 0.9, where 1 is the maximum; inactive = score below 0.9). Put shortly: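 Percent change in nuclear-stain cell counts versus 0.2% DMSO, from high-content imaging over 5 fields per well. Over a 48 h endoderm differentiation, RUES2-GLR cells received two doses 24 h apart across a 1 nM–200 uM series, with n=4.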

The test system of assay [13] is SRY-box transcription factor 17 (SOX17) Protein Expression, Deisenroth Lab, SOX17 (gene 64321). In words: CCTE_Deisenroth_DEVTOX-GLR_Pluri_SOX17: CCTE's DevTox GLR-Pluri Assay Evaluation of SRY-box transcription factor 17 (SOX17) Protein Expression, Deisenroth Lab (AID 2284427). Put shortly:
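The endpoint is SOX17+ cells as a fraction of cell count, corrected for the 0.2% DMSO control and obtained by high-content fluorescence imaging of fixed cells. Cells were RUES2-GLR under a 48-hour endoderm differentiation, dosed twice at 24-hour intervals over 1 nM–200 uM.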

In assay [14] the test system is SRY-box transcription factor 2 (SOX2) Protein Expression, Deisenroth Lab, SOX2 (gene 6657). In words: CCTE_Deisenroth_DEVTOX-GLR_Pluri_SOX2: CCTE's DevTox GLR-Pluri Assay Evaluation of SRY-box transcription factor 2 (SOX2) Protein Expression, Deisenroth Lab (AID 2284428; active = hit-call score of the fitted dose curve at least 0.9, where 1 is the maximum; inactive = score below 0.9). The essentials:
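Percent SOX2+ cells (SOX2+ count per total cells, fluorescent imaging) in RUES2-GLR human pluripotent line, expressed relative to 0.2% DMSO. Compounds dosed twice at 24 h intervals during 48 h, 1 nM - 200 uM, 10 concentrations.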

Assay [15] relates to Brachyury (BRA) Protein Expression, Deisenroth Lab, TBXT (gene 6862). In words: CCTE_Deisenroth_DEVTOX-GLR_Pluri_BRA: CCTE's DevTox GLR-Pluri Assay Evaluation of Brachyury (BRA) Protein Expression, Deisenroth Lab (AID 2284429). The essentials:
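Percent BRA+ cells (BRA+ count over total cells) by high-content imaging of fixed RUES2-GLR cultures, corrected by 0.2% DMSO control. Cells received two doses over 48-hour differentiation, 1 nM–200 uM, n=4 experiments.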

Assay [16] is described as follows: CCTE_Deisenroth_DEVTOX-GLR_Pluri_CellCount: Viability Assessment in CCTE's DevTox GLR-Pluri Assay Evaluation of Total Cell Counts, Deisenroth Lab (AID 2284430; active = hit-call score of the fitted dose curve at least 0.9, where 1 is the maximum; inactive = score below 0.9). Put shortly: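 Cytotoxicity readout: fluorescent nuclei counts by high-content imaging, expressed as percent change relative to 0.2% DMSO. Human RUES2-GLR pluripotent line differentiated 48 h, dosed twice at 24-h intervals across 1 nM - 200 uM (10 points).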

A short description of assay [17]: TOX21_p53_BLA_p5_viability: Viability Assessment in the Tox21 HCT-116 p53 Agonism Beta-lactamase Assay, Phase 5 (AID 2283600). Put shortly: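 Viability came from CellTiter-Glo ATP luminescence, read after 30 min at room temperature. Before this, HCT-116 p53-bla cells (4000/well) had 16 hours of compound exposure at 37C, with DMSO stocks diluted 217-fold on transfer.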

Assay [18] concerns the target PGR (gene 5241) (UniProt P06401). In words: TOX21_PR_BLA_Followup_Agonist_ratio: Tox21 HEK293 Progesterone Receptor (PR) Agonism Beta-lactamase Follow-Up Assay, Ratio (AID 2283933). Put shortly: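 Beta-lactamase reporter readout: ratio of cleaved (ch2) to uncleaved (ch1) substrate after 2 h room-temperature loading, following 16 h compound exposure at 37C. Cells were PR-UAS-bla HEK293T in 2% charcoal-stripped FBS medium. Viability was multiplexed by CellTiter-Glo.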

For assay [19] the target is unchanged. In words: TOX21_PR_BLA_Followup_Antagonist_ratio: Tox21 HEK293 Progesterone Receptor (PR) Antagonism Beta-lactamase Follow-Up Assay, Ratio (AID 2283934).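 Also: PR-UAS-bla HEK293T cells stimulated with 1 nM R5020 agonist for 16 hr.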 The essentials: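 Readout is the blue/green (ch2/ch1) substrate cleavage ratio after 2 hours at room temperature, following 16 hr co-treatment of PR-bla HEK293T cells with compound and 1nM promegestone. Multiplexed CellTiter-Glo viability flags cytotoxicity; DMSO baseline.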

Assay [20] in a line: TOX21_PR_BLA_Followup_Agonist_viability: Viability Assessment in the Tox21 HEK293 Progesterone Receptor (PR) Agonism Beta-lactamase Follow-Up Assay (AID 2283935).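 Also: signal loss means lower viability so actives are cytotoxic.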 Put shortly:
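Run multiplexed with the beta-lactamase FRET read, this endpoint measures ATP by CellTiter-Glo luminescence (30 min, room temperature). PR-UAS-bla HEK293T cells received compound 6 hr after plating and were then incubated 16 hr at 37C in 2% stripped serum.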

Assay [21] is described as follows: TOX21_PR_BLA_Followup_Antagonist_viability: Viability Assessment in the Tox21 HEK293 Progesterone Receptor (PR) Antagonism Beta-lactamase Follow-Up Assay (AID 2283936).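 Also: cells exposed to compound with R5020 agonist for 16 h; hits lower the luminescence signal meaning cytotoxicity.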 Put shortly: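 PR-UAS-bla HEK293T cells in medium with 2% charcoal-stripped FBS were treated with compounds plus R5020 for 16 hr at 37C. After the beta-lactamase read, CellTiter-Glo was added to the same wells and luminescence read after 30 min at room temperature.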

The target in assay [22] is PGR (gene 5241) (UniProt P06401). In words: TOX21_PR_LUC_Followup_Agonist: Tox21 HEK293 Progesterone Receptor (PR) Agonism Luciferase Follow-Up Assay (AID 2283937; active = hit-call score of the fitted dose curve at least 0.9, where 1 is the maximum; inactive = score below 0.9). The essentials: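 Agonism scored as luciferase induction over DMSO, read by ONE-Glo after 30 min at RT. Compounds were incubated 16 h at 37C on HEK293-PR-A-luc cells (3,000/well, pre-plated 5 h) previously grown 5 days in charcoal-stripped serum.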

Assay [23] is described as follows: TOX21_PR_LUC_Followup_Agonist_viability: Viability Assessment in the Tox21 HEK293 Progesterone Receptor (PR) Agonism Luciferase Follow-Up Assay (AID 2283941).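 Also: loss of signal means cytotoxicity so actives lower viability.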 The essentials:
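Cytotoxicity counter-readout in the PR-A luciferase reporter line HEK293, with 16 h compound exposure at 37C after cells were cultured in charcoal-stripped serum. Cellular ATP quantified by CellTiter-Glo luminescence.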

Sequence of PGR (gene 5241) (P06401 whole entry, looked up): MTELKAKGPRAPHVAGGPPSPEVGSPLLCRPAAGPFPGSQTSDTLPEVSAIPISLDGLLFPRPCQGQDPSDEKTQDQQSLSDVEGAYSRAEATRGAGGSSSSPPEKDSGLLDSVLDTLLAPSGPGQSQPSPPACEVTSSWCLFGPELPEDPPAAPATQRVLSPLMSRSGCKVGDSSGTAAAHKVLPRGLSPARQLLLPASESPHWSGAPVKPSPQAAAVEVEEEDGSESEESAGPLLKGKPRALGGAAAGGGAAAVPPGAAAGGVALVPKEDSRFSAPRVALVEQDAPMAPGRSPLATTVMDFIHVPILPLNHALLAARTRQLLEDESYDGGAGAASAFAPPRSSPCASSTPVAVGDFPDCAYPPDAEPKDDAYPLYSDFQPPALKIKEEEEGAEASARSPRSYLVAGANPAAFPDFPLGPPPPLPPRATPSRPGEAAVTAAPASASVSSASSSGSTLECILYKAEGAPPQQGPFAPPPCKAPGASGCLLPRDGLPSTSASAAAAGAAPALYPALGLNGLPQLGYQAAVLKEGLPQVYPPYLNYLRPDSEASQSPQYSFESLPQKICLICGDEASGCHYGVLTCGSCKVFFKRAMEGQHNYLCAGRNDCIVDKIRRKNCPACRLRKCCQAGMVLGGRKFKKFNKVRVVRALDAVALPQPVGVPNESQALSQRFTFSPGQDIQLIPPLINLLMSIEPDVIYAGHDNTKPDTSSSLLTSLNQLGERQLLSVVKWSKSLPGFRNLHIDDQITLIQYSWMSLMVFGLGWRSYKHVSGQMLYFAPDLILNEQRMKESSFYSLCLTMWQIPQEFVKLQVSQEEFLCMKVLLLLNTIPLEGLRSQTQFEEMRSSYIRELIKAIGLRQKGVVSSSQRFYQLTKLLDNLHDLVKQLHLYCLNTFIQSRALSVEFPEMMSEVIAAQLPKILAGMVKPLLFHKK
Sequence of Cellular tumor antigen p53 (Homo sapiens) (P04637 whole entry, looked up): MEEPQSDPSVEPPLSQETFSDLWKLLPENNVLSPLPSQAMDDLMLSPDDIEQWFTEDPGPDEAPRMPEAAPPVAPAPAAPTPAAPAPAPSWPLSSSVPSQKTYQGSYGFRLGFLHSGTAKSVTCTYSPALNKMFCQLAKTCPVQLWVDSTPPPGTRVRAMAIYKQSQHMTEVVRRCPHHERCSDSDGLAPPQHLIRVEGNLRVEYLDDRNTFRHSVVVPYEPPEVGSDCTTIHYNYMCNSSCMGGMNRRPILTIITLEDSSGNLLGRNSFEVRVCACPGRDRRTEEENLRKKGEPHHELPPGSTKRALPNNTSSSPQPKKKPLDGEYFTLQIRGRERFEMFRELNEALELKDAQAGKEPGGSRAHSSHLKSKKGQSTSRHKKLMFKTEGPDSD

In general, AC50 refers to the midpoint of the concentration-response curve, whichever way the signal moves. Turning to `Nc1cccc2c1CN(C1CCC(=O)NC1=O)C2=O` (stereo not given), the call in [1], in [2], in [3], in [4], in assay [5] and in assay [6] was inactive. In addition, the compound was classed as inactive in assay [9], in [13], in assay [15] and in [16]. Also, the AC50 in assay [7] is 132 nM (active); in assay [8] it was 328 nM (active); in [10], 293 nM (active); in assay [11], 5.03 nM (active); in assay [12], 132 nM (active); in [14], 28.7 nM (active).

Consider `Cc1cc2c(OCC(CNC(C)(C)C)OC(=O)c3ccccc3)cccc2[nH]1` (stereo not given), for which the result in [1], in assay [2], in [3] and in assay [17] was inactive.

Take `O=C(O)[C@H](CC(=O)N1C[C@H]2CCCC[C@H]2C1)Cc1ccccc1`: the compound was classed as inactive in assay [1], in assay [2], in assay [3], in assay [4] and in assay [5].

As to `O=C(NC(Cc1cc(=O)[nH]c2ccccc12)C(=O)O)c1ccc(Cl)cc1` (stereo not given), the compound was called inactive in [1], in assay [2], in assay [3] and in assay [5].

As to `CCn1c2ccccc2c2cc([N+](=O)[O-])ccc21`, the compound was called inactive (in [1]; in assay [2]; in assay [3]; in [4]; in [5]; with PGR (gene 5241) [18]). Further, the compound was called inactive (in [20]; in assay [21]; in the assay with PGR (gene 5241) [22]; in [23]). In addition, the AC50 in the assay with PGR (gene 5241) [19] was 6290 nM (active).

The values are drawn from PubChem BioAssay (EPA / NIEHS).
